Most compounds without a hit are left out; they make up all but 2.9% or so of the library.
IP6K1 inh: IP6K1 kinase inhibition; hit rate 0.81% among 140,000; IP6K1 kinase, ADP-Glo luminescence, 2 h; hits give low values; AID 1645851; activity change, % (series mostly up to about 58 µM); in the data active = activity change below about -25%
Target sequence (Q92551 whole entry, looked up): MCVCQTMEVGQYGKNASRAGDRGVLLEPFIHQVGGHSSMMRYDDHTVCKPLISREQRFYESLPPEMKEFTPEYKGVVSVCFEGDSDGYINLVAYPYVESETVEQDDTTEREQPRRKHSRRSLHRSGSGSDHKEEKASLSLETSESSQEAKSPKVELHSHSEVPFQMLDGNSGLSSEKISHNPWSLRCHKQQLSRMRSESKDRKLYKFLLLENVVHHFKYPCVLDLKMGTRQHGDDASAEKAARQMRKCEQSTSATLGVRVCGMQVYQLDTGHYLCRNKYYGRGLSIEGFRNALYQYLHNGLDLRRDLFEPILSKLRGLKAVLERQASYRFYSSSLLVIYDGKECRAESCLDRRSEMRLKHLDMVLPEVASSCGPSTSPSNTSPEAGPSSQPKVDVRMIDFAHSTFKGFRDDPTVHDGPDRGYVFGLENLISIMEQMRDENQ
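ADP-Glo luminescence measures ADP made by human IP6K1 during a 2 h RT reaction with ATP/IP6 (mix at 1.3 mM/130 uM); top library doses 57.5 and 19.1 uM final.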
SNCA viab count: cell viability loss counter-screen | hit rate 0.12% among 150,000 | AID 1671193 | Potency, µM (series often up to 57.1 µM), usual class: cytotoxic | HEK-293-SNCA-luc viability, GF-AFC fluorescence, 24 h; note: nearly all actives have a fitted effect of over 30% in size
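Cytotoxicity counterscreen: after 24 h compound treatment of genome-edited SNCA-luciferase HEK-293 cells, live-cell protease substrate GF-AFC read by fluorescence after 30 min; activity scaled between DMSO (0%) and medium-only (-100%), curves Hill-fitted.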
SNCA expr inh: inhibitors of alpha-synuclein (SNCA) gene expression; HEK-293 SNCA-luciferase knock-in, luminescence, 24 h; Potency, µM (top dose mostly 57.2 µM), usual class: inhibitors; hit rate 0.17% among 140,000; note: nearly all actives have a fitted effect of over 45% in size
KDM5B inh: blocks human KDM5B histone demethylase activity; Q9UGL1; KDM5B demethylase, FDH-coupled NADH fluorescence (FDH is formaldehyde dehydrogenase); Potency, µM (highest dose often 57.7 µM), usual class: inhibitors; hit rate 2.6% among 220,000; AID 1347165; note: nearly all actives have a fitted effect of over 70% in size
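Inhibition is measured as reduced NADH fluorescence generation from FDH coupling to formaldehyde release. Truncated KDM5BΔAP at 200 nM final acts on H3K4me3 peptide (12.5 µM in substrate mix) in pH 7.5 HEPES buffer with Tween-20, 30 min, room temperature.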
Each line names hits and unclear results; the compound was inactive in the other large screens. Unless noted, calls come from the whole dose curve; as a rule, active = well fitted curve in the direction sought with a large enough effect; inconclusive = small, poorly fitted or top-dose-only effect, or another doubt; inactive = no such curve, though single readings can be large; an effect the other way counts as inactive or inconclusive.

COc1ccc(CNc2ccc(C(=O)O)cc2C)c(OC)c1	none (no result: IP6K1 inh, SNCA viab count, SNCA expr inh)
COc1ccc(C(=O)N2CCC(N3CCNC3=O)CC2)cc1	KDM5B inh 89.1µM
Cn1ccnc1CNC(=O)C[C@@H]1C[C@H]2O[C@H](CNC3CCC3)[C@@H](O)[C@H]2O1	none
Cc1nn2c(c1-c1ccccc1OCc1ccccc1)N(CC1CC1)CCC2	SNCA viab count 10µM, SNCA expr inh inconclusive, KDM5B inh 35.5µM
Cc1cn2nc(C(=O)Nc3ccc(N(C)C)cc3)cc2c(N2CCSCC2)n1	none
CC(NC(=O)C(C)(C)C)C(=O)N1CCN(c2ccccn2)CC1 (stereo not drawn)	KDM5B inh 28µM
FC(F)(F)c1cc(Nc2cnc3ccc(N4CCOCC4)nn23)ccc1Cl	KDM5B inh 32µM
COCc1ccc2c(c1)c(OC(C)(C)C(=O)NC1CC1)nn2Cc1ccccc1	KDM5B inh 35µM
CC(=O)c1ccc(N2CCN(c3ccc(NC(=O)c4ccc(F)cc4)cc3C(=O)O)CC2)cc1	none
CC(=O)NC1(C)CCN(Cc2ccc(-c3cccc(Cl)c3)cc2)C1 (stereo not drawn)	KDM5B inh inconclusive
Cc1ccc(-c2cc(C(=O)O)c3ccc(Br)cc3n2)cc1	none (no result: IP6K1 inh, SNCA viab count, SNCA expr inh)
CC(C)[C@@](C)(O)[C@@H]1CN(c2nc(-c3[nH]nc4ncccc34)c(F)cc2Cl)CCN1	SNCA viab count 30µM (no result: SNCA expr inh, KDM5B inh)
C#CCNC(=O)c1nc(-c2cccc(C(F)(F)F)c2)c2cnccn12	KDM5B inh 32µM
COc1ccc(CN2CCC3(CC(Cc4ccccc4)=NO3)C2)cc1 (stereo not drawn)	KDM5B inh 25µM
CSCC(=O)N[C@H]1CCN2C(=O)c3cc(/C=C/c4ccccc4)ccc3NC(=O)[C@H]12	KDM5B inh 16µM
O=C(NCc1ccc(Cl)cc1)c1ccc2ccnn2c1	KDM5B inh 35µM
Cc1ccc(B(O)O)c2cccnc12	none (no result: IP6K1 inh, SNCA viab count, SNCA expr inh)
N#Cc1ccc(OCCOC(=O)CCc2ccc3ccccc3n2)cc1	none (no result: IP6K1 inh, SNCA viab count, SNCA expr inh)
COc1ccc(-c2nc3c(c(=O)[nH]2)CCN(C(=O)Nc2ccc(C)cc2C)C3)cc1	KDM5B inh 25µM
CC(C)(C)c1ccc(-c2nc(C3CC(=O)N(c4ccc(F)cc4)C3)no2)cc1 (stereo not drawn)	none
Cc1ccccc1[C@H]1C[C@@H](O)[C@@H](O)[C@@H]1NC(=O)c1cccnc1	none
CNC(=O)c1cc(C2CC2)nc2c1c(C1CCN(C(=O)OC)C1)nn2C (stereo not drawn)	none (no result: SNCA viab count, SNCA expr inh, KDM5B inh)
O=C(c1ccc2cc[nH]c2c1)N1CCN(C(=O)c2nnn3c2COC(c2ccccc2)C3)CC1 (stereo not drawn)	KDM5B inh inconclusive
CCc1n[nH]c(CC2CCN(C(=O)c3ccccc3)CC2)n1	SNCA expr inh inconclusive, KDM5B inh 22µM
C#CCNC(=O)c1nc(-c2ccccc2OC)c2ccccn12	KDM5B inh 100µM
Cc1ccc(/C=N/NC(=O)C(O)(c2ccccc2)c2ccccc2)s1	none (no result: IP6K1 inh, SNCA viab count, SNCA expr inh)
CN(C)Cc1ccc2c(c1)c(OC(C)(C)C(=O)NC1CC1)nn2Cc1ccccc1	KDM5B inh 35µM
CN(C)C[C@@H]1CN(c2ncccn2)C[C@H]1NC(=O)c1ccc(Cl)s1	KDM5B inh 28µM
CN1CCN(Cc2ccc(-c3cnc4c(OCc5ccccc5)nccn34)cc2)CC1	KDM5B inh 32µM
Fc1ccc(-c2nc(-c3c(F)cccc3F)[nH]c2-c2ccncc2)cc1	none (no result: SNCA expr inh, KDM5B inh)
COC(=O)CN1CCCC1Cc1cccc(OC)c1 (stereo not drawn)	none (no result: IP6K1 inh, SNCA viab count, SNCA expr inh)
COCc1ccc2c(c1)c(OC(C)(C)C(=O)NCC[S+](C)(=O)[O-])nn2Cc1ccccc1	KDM5B inh 28µM
c1cc(-c2cnn3cc(-c4ccc(N5CCNCC5)cc4)cnc23)c2cccnc2c1	SNCA viab count 23.8µM (no result: SNCA expr inh, KDM5B inh)
CCC(C)[C@@H](NC(=O)NCc1ccc(C)cc1)C(=O)OC (stereo partly drawn)	none (no result: IP6K1 inh, SNCA viab count, SNCA expr inh)
O=C(O)C1Cc2nc[nH]c2CN1C(=O)CCc1cn2ccccc2n1 (stereo not drawn)	KDM5B inh 11µM
CCn1cnnc1CCNC(=O)c1cc(-c2ccc(C)cc2)nc2ccccc12	SNCA expr inh inconclusive, KDM5B inh 28µM
CCC(=O)N1CCCCCCNC(=O)[C@@H]2C[C@@H](C(=O)N3CCN(c4ccccn4)CC3)C[C@@H]21	KDM5B inh 28.2µM
COCCC(=O)NC(C)C(=O)N1CCN(c2ccccn2)CC1 (stereo not drawn)	KDM5B inh 25µM
Cn1ncc2c(C(=O)NCc3ccc(C(F)(F)F)cc3)cc(-c3ccc(F)cc3)nc21	none (no result: SNCA viab count, SNCA expr inh, KDM5B inh)
COc1ccccc1-c1nc(C(=O)N(C)C)n2ccccc12	KDM5B inh 112µM
O=C1CO[C@H]2CN(c3ncccn3)C[C@H]2N1Cc1ccccc1	SNCA expr inh inconclusive, KDM5B inh 35µM

Screens deposited in PubChem BioAssay by National Center for Advancing Translational Sciences (NCATS).
